The nature of assay [1]: qHTS of pediatric cancer cell lines to identify multiple opportunities for drug repurposing: Primary screen for BT-12 cells (AID 1347101). Note: nearly all actives have a fitted effect of over 25% in size. Note: potency is the fitted concentration of half-maximal effect. The settings on record: BT-12 viability, CellTiter-Glo luminescence, 48 h; series mostly up to 57.3 µM. In a few lines:
(§1)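 Cells (500-1,000/well) rested 5 h, then received compounds for 48 h; metabolically active cells were measured by CellTiter-Glo luminescence. Final concentrations spanned up to 46 µM (MIPE, 11-point) or 0.59 nM-46 µM (NPC, 8-point) in primary screens, 11-point in follow-ups.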
On the technique in general: In qHTS, concentration-response curves come from the screen itself.

The nature of assay [2]: qHTS of pediatric cancer cell lines to identify multiple opportunities for drug repurposing: Primary screen for OHS-50 cells (AID 1347103). Note: potency is the fitted concentration of half-maximal effect; nearly all actives have a fitted effect of over 40% in size. The settings on record: OHS-50 osteosarcoma viability, CellTiter-Glo luminescence, 48 h; series mostly up to 57.3 µM. In short, it runs like this:
as §1

Assay [3] is described as follows: qHTS of pediatric cancer cell lines to identify multiple opportunities for drug repurposing: Primary screen for RD cells (AID 1347104). Note: nearly all actives have a fitted effect of over 55% in size. Note: potency is the fitted concentration of half-maximal effect. The settings on record: RD rhabdomyosarcoma viability, CellTiter-Glo luminescence, 48 h; series mostly up to 46 µM. In short, it runs like this: (§2)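 Phenotypic viability qHTS, 48 h compound exposure, CellTiter-Glo luminescence read-out; multi-concentration dosing so that potency and efficacy derive directly from the primary screen's curves.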

A short description of assay [4]: qHTS of pediatric cancer cell lines to identify multiple opportunities for drug repurposing: Primary screen for MG 63 (6-TG R) cells (AID 1347105). Note: nearly all actives have a fitted effect of over 50% in size. Note: potency is the fitted concentration of half-maximal effect. The settings on record: MG 63 (6-TG R) viability, CellTiter-Glo, 48 h; series mostly up to 46 µM. In a few lines: as §2
A short description of assay [5]: qHTS of pediatric cancer cell lines to identify multiple opportunities for drug repurposing: Primary screen for control Hh wild type fibroblast cells (AID 1347106).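 For activity change, negative = cytotoxic: a drop in luminescence marks cytotoxicity and a rise apparent proliferation.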 Note: nearly all actives have a fitted effect of over 55% in size. Note: potency is the fitted concentration of half-maximal effect. The following applies: Hh wild-type fibroblast viability, CellTiter-Glo luminescence, 48 h; series mostly up to 46 µM. In a few lines:
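Viability after 48 h compound treatment at 37C, 500-1,000 cells/well, read as ATP luminescence with CellTiter-Glo. Primary screens used 11-point (MIPE, 0.78 nM-46 µM) or 8-point (NPC, 0.59 nM-46 µM) final concentrations; follow-up screens used 11-point dilutions.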

A short description of assay [6]: qHTS of pediatric cancer cell lines to identify multiple opportunities for drug repurposing: Primary screen for Rh30 cells (AID 1347107). Note: nearly all actives have a fitted effect of over 75% in size. Note: potency is the fitted concentration of half-maximal effect. The settings on record: Rh30 rhabdomyosarcoma viability, CellTiter-Glo luminescence, 48 h; series mostly up to 46 µM. In short, it runs like this:
as §1

Assay [7] in a line: qHTS of pediatric cancer cell lines to identify multiple opportunities for drug repurposing: Primary screen for Rh41 cells (AID 1347108).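 For activity change, negative = cytotoxic: luminescence drop marks cytotoxic hits.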 Note: nearly all actives have a fitted effect of over 70% in size. Note: potency is the fitted concentration of half-maximal effect. The settings on record: Rh41 rhabdomyosarcoma viability, CellTiter-Glo luminescence, 48 h; series mostly up to 46 µM. In a few lines: as §2
Assay [8] in a line: qHTS of pediatric cancer cell lines to identify multiple opportunities for drug repurposing: Confirmatory screen for NB1643 cells (AID 1347109). Note: nearly all actives have a fitted effect of over 45% in size. The following applies: NB1643 neuroblastoma cell viability; series mostly up to 45.9 µM. In short, it runs like this: as §1
Assay [9] in a line: qHTS of pediatric cancer cell lines to identify multiple opportunities for drug repurposing: Confirmatory screen for SK-N-MC cells (AID 1347111).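 Note: cells exposed to compound for 48 h before the readout; nearly all actives have a fitted effect of over 70% in size.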 Note: potency is the fitted concentration of half-maximal effect. The settings on record: SK-N-MC cell viability; series mostly up to 45.9 µM. In a few lines:
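Seed 500-1,000 cells/well; rest 5 h at 37 degrees C. Pin-transfer compounds, 11-point titration. Incubate 48 h. Add CellTiter-Glo, 15 min RT, read luminescence.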

Assay [10] can be described thus: qHTS of pediatric cancer cell lines to identify multiple opportunities for drug repurposing: Confirmatory screen for BT-12 cells (AID 1347112). Note: nearly all actives have a fitted effect of over 55% in size. Note: potency is the fitted concentration of half-maximal effect. The settings on record: BT-12 rhabdoid tumor cells, viability; series mostly up to 45.9 µM. In a few lines: as §1
Assay [11] can be described thus: qHTS of pediatric cancer cell lines to identify multiple opportunities for drug repurposing: Confirmatory screen for NB-EBc1 cells (AID 1347115).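 Note: cells exposed to compound for 48 h before the viability read; nearly all actives have a fitted effect of over 45% in size.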 Note: potency is the fitted concentration of half-maximal effect. The following applies: NB-EBc1 neuroblastoma cells, viability (cytotoxicity); series mostly up to 45.9 µM. In a few lines:
as §1

Assay [12] in a line: qHTS of pediatric cancer cell lines to identify multiple opportunities for drug repurposing: Confirmatory screen for BT-37 cells (AID 1347117). Note: nearly all actives have a fitted effect of over 55% in size. Note: potency is the fitted concentration of half-maximal effect. The following applies: BT-37 pediatric cancer cells, viability; activity change, negative = cytotoxic: at 45.9 µM (top of the series). In short, it runs like this:
as §1

The nature of assay [13]: qHTS of pediatric cancer cell lines to identify multiple opportunities for drug repurposing: Confirmatory screen for MG 63 (6-TG R) cells (AID 1347119). Note: nearly all actives have a fitted effect of over 55% in size. Note: potency is the fitted concentration of half-maximal effect. The following applies: MG-63 (6-TG resistant) osteosarcoma viability; series mostly up to 45.9 µM. In a few lines: as §1
A short description of assay [14]: qHTS of pediatric cancer cell lines to identify multiple opportunities for drug repurposing: Confirmatory screen for control Hh wild type fibroblast cells (AID 1347121). Note: nearly all actives have a fitted effect of over 70% in size. The following applies: viability qHTS; series mostly up to 45.9 µM. In short, it runs like this:
as §1

The nature of assay [15]: qHTS of pediatric cancer cell lines to identify multiple opportunities for drug repurposing: Primary screen for Rh18 cells (AID 1347102). Note: nearly all actives have a fitted effect of over 65% in size. The following applies: Rh18 rhabdomyosarcoma viability, CellTiter-Glo luminescence, 48 h; series mostly up to 46 µM. In a few lines: as §1
Assay [16] is described as follows: qHTS of pediatric cancer cell lines to identify multiple opportunities for drug repurposing: Confirmatory screen for A673 cells (AID 1347110).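 Note: cells exposed to compound for 48 h before the viability read; nearly all actives have a fitted effect of over 65% in size.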 The following applies: A673 Ewing sarcoma cell viability; series mostly up to 45.9 µM. In short, it runs like this:
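Cells plated at 500-1,000/well were treated five hours later with multi-point dilutions up to 46 µM final. After two days, CellTiter-Glo was added and luminescence read.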

Assay [17] can be described thus: qHTS of pediatric cancer cell lines to identify multiple opportunities for drug repurposing: Confirmatory screen for DAOY cells (AID 1347114). Note: nearly all actives have a fitted effect of over 65% in size. Note: potency is the fitted concentration of half-maximal effect. The settings on record: DAOY medulloblastoma cells viability, cytotoxicity qHTS; series mostly up to 45.9 µM. In a few lines:
(§3)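 Viability measured as metabolically active cells via CellTiter-Glo luminescence following 48 hours of compound exposure, 11-point dilutions in confirmatory testing. 500-1,000 cells/well plated 5 hours before dosing; controls were DMSO and 2.3 µM bortezomib.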

Assay [18] can be described thus: qHTS of pediatric cancer cell lines to identify multiple opportunities for drug repurposing: Confirmatory screen for SJ-GBM2 cells (AID 1347116). Note: nearly all actives have a fitted effect of over 60% in size. Note: potency is the fitted concentration of half-maximal effect. The following applies: SJ-GBM2 glioblastoma cells, viability; series mostly up to 45.9 µM. In a few lines:
as §3

Assay [19] in a line: qHTS of pediatric cancer cell lines to identify multiple opportunities for drug repurposing: Confirmatory screen for TC32 cells (AID 1347118).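 Note: potency is the fitted concentration of half-maximal effect; cells exposed to compound for 48 h before the read; nearly all actives have a fitted effect of over 65% in size.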 The following applies: TC32 Ewing sarcoma cells viability qHTS; series mostly up to 45.9 µM. In short, it runs like this: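 qHTS, TC32, 48 h drug treatment, CellTiter-Glo luminescence as a proxy for metabolically active cells; primary top concentration 46 µM (MIPE 11-pt, NPC 8-pt); confirmatory 11-pt.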

Assay [20] can be described thus: qHTS of pediatric cancer cell lines to identify multiple opportunities for drug repurposing: Confirmatory screen for LAN-5 cells (AID 1347113). Note: nearly all actives have a fitted effect of over 65% in size. Note: potency is the fitted concentration of half-maximal effect. The following applies: LAN-5 neuroblastoma cell viability; series mostly up to 45.9 µM. In a few lines: as §1

For 8 molecules, Potency results are on record in PubChem BioAssay (NCATS).

Records with an inconclusive call do not appear. The source made the active and inactive calls. Calls come from the whole dose curve; as a rule, active = well fitted curve in the direction sought with a large enough effect; inconclusive = small, poorly fitted or top-dose-only effect, or another doubt; inactive = no such curve, though single readings can be large; an effect the other way counts as inactive or inconclusive.

In the case of `CC(=O)N1CCN(c2ccc(OCc3nn(C)c(C)c3-c3cccc4c(CCCOc5cccc6ccccc56)c(C(=O)O)n(Cc5cccnc5)c34)cc2)CC1`, the Potency was 2.43 µM (active) in assay [1]; 0.109 µM (active) in assay [2]; 1.66 µM (active) in assay [3]; 14.8 µM (active) in assay [4]; 0.526 µM (active) in [5]; 4.69 µM (active) in assay [6]. In addition, the figures for the Potency in assay [7] and in assay [9] were 0.743 µM (active) and 20.8 µM (active), respectively. Moreover, the Potency result in [8], in assay [10], in [11], in assay [12], in assay [13] and in assay [14] was “inactive” throughout.
Regarding `C[C@H]1C[C@H]2[C@@H]3CCC4=CC(=O)C=C[C@]4(C)[C@@H]3C(=O)C[C@]2(C)[C@@]1(O)C(=O)CO`, the Potency entry in assay [1], in assay [15], in assay [3], in [4], in assay [5] and in assay [6] was “inactive” each time. For the same molecule, the Potency entry in [7] is “inactive”.
On to `CCNC(=O)c1cc2c(-c3cc(OCCN4CCCC4)c(Cl)cc3Cl)nc(N)nc2s1`, for which the Potency entry in [1], in assay [5] and in assay [6] was “inactive” throughout. Further, the results for the Potency in assay [2], in assay [3] and in [4] were 3.85 µM (active), 1.48 µM (active) and 14.8 µM (active), respectively.
Consider `COC(=O)C=CC(=O)OC`, for which the Potency entry in assay [1], in [15], in assay [6], in assay [16], in assay [17] and in [18] was “inactive” in each case. Moreover, the Potency entry in assay [14] is “inactive”. Further, the Potency in [7] is 23.5 µM (active); in assay [9], 3.29 µM (active); in assay [11], 20.8 µM (active); in assay [12], 3.29 µM (active); in assay [19], 3.29 µM (active); in [13], 13.1 µM (active).
For the molecule `CC(C)(C)c1nc2c3cc[nH]c(=O)c3c3cc(F)ccc3c2[nH]1`, the Potency result in assay [1], in assay [15], in assay [5], in [6] and in assay [7] was “inactive” throughout.
`COc1ccc(C(C)=O)c(O)c1`: the results for the Potency in assay [1] and in [3] were 6.85 µM (active) and 16.6 µM (active), respectively. Besides, the Potency result in assay [15], in [6], in [16], in [9], in assay [10] and in assay [20] was “inactive” in each case. Further, the Potency entry in assay [17], in assay [11], in [12], in assay [13] and in [14] was “inactive” in each case.
For `Cc1ccc(O)c(C(CCN(C(C)C)C(C)C)c2ccccc2)c1` (centres undefined), the Potency result in assay [1], in assay [15], in assay [3], in assay [4], in assay [5] and in assay [6] was “inactive” in each case. Also, the Potency entry in [7] was “inactive”.
On to `CC(=O)[C@]1(O)Cc2c(O)c3c(c(O)c2[C@@H](O[C@H]2C[C@H](N)[C@@H](O)[C@H](C)O2)C1)C(=O)c1ccccc1C3=O`, for which the Potency was 0.685 µM (active) in assay [1]; 0.485 µM (active) in assay [2]; 1.05 µM (active) in assay [3]; 0.235 µM (active) in assay [4]; 3.72 µM (active) in [5]; 4.69 µM (active) in assay [6]. In addition, the Potency is 0.935 µM (active) in [7]; 0.522 µM (active) in [9]; 4.14 µM (active) in assay [10]; 0.329 µM (active) in assay [20]; 2.08 µM (active) in [17]; 0.465 µM (active) in assay [11]. Moreover, the results for the Potency in [18] and in assay [12] were 0.369 µM (active) and 0.329 µM (active), respectively.
